Compound activity from PubChem.
Hits are enriched below; roughly 8.7% of the tested compounds scored in any of these assays.
JMJD2A Tudor inh: blocks the human JMJD2A Tudor domain. O75164. AlphaScreen JMJD2A-Tudor / H3K4me3 peptide binding. Potency, µM (doses to about 114 µM), for the others: at the highest dose activity change, negative = inhibition, usual class: inhibitors. hit rate 4.4% among 390,000. AID 504339; also: % is scaled to controls: 0 for no effect and ±100 for the full control effect; nearly all actives have a fitted effect of over 50% in size
G9a block: blocks human histone lysine methyltransferase G9a. hit rate 8.8% among 350,000. AID 504332. G9a H3K9 monomethylation, AlphaScreen, 2 h. Q96KQ7. Potency, µM (series often up to 102 µM), inactives show at the top dose activity, negative = inhibition, hits mostly inhibitors; also: % is scaled to controls: 0 for no effect and ±100 for the full control effect; nearly all actives have a fitted effect of over 75% in size
Target sequence (Q96KQ7 913-1193 limits assumed): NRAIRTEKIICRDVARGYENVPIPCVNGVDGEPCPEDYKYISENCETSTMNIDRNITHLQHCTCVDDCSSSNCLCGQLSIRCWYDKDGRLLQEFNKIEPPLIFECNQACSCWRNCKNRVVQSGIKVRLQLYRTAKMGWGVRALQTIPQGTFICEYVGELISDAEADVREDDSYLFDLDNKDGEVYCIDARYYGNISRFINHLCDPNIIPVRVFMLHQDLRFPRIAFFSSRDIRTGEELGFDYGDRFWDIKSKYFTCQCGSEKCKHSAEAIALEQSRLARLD
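Step 1: enzyme (final 20 nM) with compound, 15 min RT. Step 2: substrate peptide 500 nM and SAM 20 uM, 2 h RT. Step 3: anti-H3K9me1 antibody and AlphaScreen beads, 10 min, then plate read.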
Sfp PPTase inh: Sfp phosphopantetheinyl transferase inhibition. Potency, µM, for inactives: largest response in the series, negative = inhibition, usual class: inhibitors. hit rate 3.5% among 310,000. Biochemical Sfp PPTase activity, qHTS. Q9F4F7;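 also: the enzyme is Sfp with the accession as filed and its product quenches rhodamine fluorescence; 0% = enzyme reaction without inhibitor and -100% = no enzyme wells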
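Buffer: 50 mM Hepes-Na pH 7.6, 10 mM MgCl2, 0.01% Nonidet P-40, 0.01% BSA. Enzyme 15 nM, pre-exposed to compound 15 min; substrates then added and fluorescence change tracked over 30 min.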
HP1b chromo inh: inhibitors of HP1-beta chromodomain binding to methylated histone tails | P83916 | Potency, µM (highest dose often 114 µM), without a hit: at the highest dose activity change, negative = inhibition, most hits filed as inhibitors | AID 540317 | hit rate 0.56% among 390,000 | AlphaScreen HP1-beta / biotin-H3K9me3 peptide binding; also: nearly all actives have a fitted effect of over 70% in size
Target sequence (P83916 whole entry, looked up): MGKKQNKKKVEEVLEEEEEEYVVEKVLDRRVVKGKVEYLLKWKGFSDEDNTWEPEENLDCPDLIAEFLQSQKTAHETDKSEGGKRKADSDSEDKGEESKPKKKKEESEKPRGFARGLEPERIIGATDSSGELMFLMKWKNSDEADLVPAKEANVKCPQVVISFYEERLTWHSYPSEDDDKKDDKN
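HP1-beta protein (50 nM final) preincubated 30 min at room temperature with biotinylated H3(1-18)K9me3 peptide (50 nM) in PBS pH 7.4, 0.01% Tween-20, then compound added for 30 min. AlphaScreen streptavidin donor/nickel chelate acceptor beads (10 ug/mL final), 30 min dark, luminescence read.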
ALOX12 inh: ALOX12 (human) lipoxygenase inhibition. P18054. purified 12hLO, xylenol orange hydroperoxide absorbance. Potency, µM (series often up to 108 µM), for the others: at the highest dose activity change, negative = inhibition, hits mostly inhibitors. hit rate 1.1% among 580,000. AID 1671190; also: % is scaled to controls: 0 for no effect and ±100 for the full control effect
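Hydroperoxide product was detected by ferrous iron/xylenol orange as the 573 to 405 nm absorbance ratio. Arachidonic acid at 40 uM (final) was turned over for 30 min at room temperature by 150 nM human 12hLO, pH 7.0 Hepes buffer, after 15 min compound preincubation.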
BAZ2B block: inhibitors of human BAZ2B bromodomain; Q9UIF8; AlphaScreen BAZ2B-H3K14Ac peptide displacement; AID 504333; hit rate 4.4% among 360,000; Potency, µM (doses to about 114 µM), for the others: at the top dose activity change, negative = inhibition, actives largely listed as inhibitors; also: % is scaled to controls: 0 for no effect and ±100 for the full control effect; nearly all actives have a fitted effect of over 60% in size
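In this displacement format the biotinylated H3(5-23) peptide acetylated at Lys14 serves as ligand at 50 nM, with BAZ2B at 50 nM in PBS pH 7.4 containing 0.01% Tween-20. Donor and acceptor beads are 10 ug/mL final.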
An asterisk follows results filed as active; i = inactive; ? = inconclusive; nt = no result given; ! = not confirmed by another sample; [ ] = dose if it differs, or a comment. Calls follow the shape of the dose curve; as a rule, active = well fitted curve in the direction sought with a large enough effect; inconclusive = small, poorly fitted or top-dose-only effect, or another doubt; inactive = no such curve, though single readings can be large; an effect the other way counts as inactive or inconclusive. Potency is read from the fitted curve at half-maximal effect.

SMILES | JMJD2A Tudor inh | G9a block | Sfp PPTase inh | HP1b chromo inh | ALOX12 inh | BAZ2B block
C/C(N)=C(/C#N)C(=O)CSc1cc(Cl)ccc1Cl | -7% | ? | 3% | 28% | 0% | -18%
CCCCCC(=O)N1C[C@@H](O)[C@H](n2cc(-c3ccc(F)cc3)nn2)C[C@@H]1c1ccc(Cl)cc1 | nt | nt | nt | nt | 10µM* | nt
Cc1ccc(NC(=O)CN2C(=O)N/C(=C/c3cc(C)n(-c4ccc(C(=O)O)cc4)c3C)C2=O)cc1 | 79µM* | 28µM* | -45% | -18% | ? | 40µM*
Cc1cnc(C2CCOCC2)n1C1CCN(C(=O)C(C)Oc2ccccc2)CC1 (stereo not drawn) | nt | nt | nt | nt | 51% | nt
COc1ccccc1CN1CCCCCC1 | 1.3µM* | 40µM* | 8% | ? | ? | ?
CN(C1CCc2nn(CC3CC3)c(=O)n2CC1)S(=O)(=O)Cc1ccccc1 (stereo not drawn) | nt | nt | nt | nt | 50% | nt
NCCCC[C@@H]1NC(=O)c2cc([N+](=O)[O-])cc(F)c2NCCCC[C@@H](C(N)=O)NC(=O)[C@H](CCC(N)=O)NC1=O | -18% | ? | 7% | 28% | 0% | -3%
O=C(NCc1nnc2cc(-c3nc(C4CC4)no3)ccn12)c1ccncc1 | nt | nt | nt | nt | -5% | nt
Cc1sc2nc(SCc3nc(-c4ccccc4)no3)n(-c3ccccc3)c(=O)c2c1C | 12% | 3.2µM* | -6% | 21% | -2% | 1%
O=S(=O)(Nc1ccc(S(=O)(=O)Nc2ccccc2)cc1)c1ccccc1 | -21% | -28% | -5% | 14% | -10% | 2%
Cn1cnnc1SCC(=O)c1ccco1 | -5% | 45µM* | -21% | 57% | -33%[57.4 µM] | -3%
COc1ccccc1NC(=O)COc1ccc(/C=N/NC(=O)CSCc2ccc(Cl)cc2)cc1 | -16% | nt | 40µM* | -7% | 0% | -6%
COc1ccc(N2CCN(C(=O)CN3C(=O)C(c4ccccc4)=NC3(C)C)CC2)cc1 | nt | nt | nt | nt | -7% | nt
COc1ccc(NC(=O)CSc2nnc(Cc3cccn3C)n2-c2ccc(F)cc2)cc1OC | -35% | ? | ? | 5% | -16% | 50µM*
COc1ccccc1C(=O)Nc1ccc(NC(=O)C2CCCCC2)nc1 | -6% | -9% | 9% | 14% | -12% | -11%
Cc1cc([N+](=O)[O-])nn1CC(=O)Nc1sc2c(c1C(N)=O)CCCC2 | -25% | 32µM* | -15% | -17% | -29% | -26%
C=CCNC(=S)Nc1sc2c(c1C(N)=O)CCCC2 | -34% | 18µM* | 50µM* | ? | ? | -38%
CCCCCCOc1ccc(N2C(=O)CC(SCCN)C2=O)cc1 (stereo not drawn) | -21% | ? | -13% | 54% | -23% | -31%
Cc1cc(C)c2nc(NNC(=O)c3ccc(S(=O)(=O)N4CCCC(C)C4)cc3)sc2c1 (stereo not drawn) | ? | 45µM* | -8% | -22% | 5.6µM* | 8.9µM*
CCOCCCn1c(=S)[nH]c2cc(C(=O)N3CCN(C4CCCCC4)CC3)ccc2c1=O | -7% | -16% | 5% | 51% | 2% | -23%
c1coc(-c2nnc(-c3ccco3)nn2)c1 | 25µM* | 20µM* | -65% | 45µM* | ? | 20µM*
COc1ccccc1C(=O)NNC(=O)C(=O)NC(C)(C)C | -10% | -22% | -7% | 56% | 9% | 89µM*
CN(Cc1cc(=O)n2ccsc2n1)C1CCCCC1 | -3% | 50µM* | -5% | 27% | 1% | -31%
CCC(C)NCCOCCOc1ccc(C)cc1OC (stereo not drawn) | 20µM* | 11µM* | -30% | ? | -17% | ?
COC(=O)C1=C(CCc2ccccc2)NC(=O)NC1c1ccc(Cl)cc1 (stereo not drawn) | -29% | nt | nt | 10% | 35µM* | nt
SMILES | JMJD2A Tudor inh | G9a block | Sfp PPTase inh | HP1b chromo inh | ALOX12 inh | BAZ2B block
C/C(=N/Nc1ccc([N+](=O)[O-])cc1[N+](=O)[O-])C(C)(C)C | nt | nt | nt | nt | -20% | nt
Cc1cc(C)nc(NCC(O)COc2ccccc2C)n1 (stereo not drawn) | -4% | 45µM* | 8% | 26% | -10% | 0%
Cc1ccc(NCc2n[nH]c(=S)n2-c2ccccc2)cc1 | ? | 1.6µM* | ? | -18% | 28µM* | ?
O=[N+]([O-])c1ccc2c(c1)nc1n2CCN(c2ccccc2)C1 | -26% | 13µM* | -9% | 52% | -23% | ?
COc1cc(NS(=O)(=O)c2ccc(C)c(C)c2)c(OC)cc1Cl | -11% | ? | 79µM* | 18% | 0% | -2%
COC(=O)Sc1nc(N2CCOCC2)c2c(c1C#N)CC(C)(C)OC2 | ? | 7.9µM* | ? | 63% | 0% | 10%
Cc1ccc(S(=O)(=O)N2CCC(C(=O)C3C(=O)CC(C)(C)CC3=O)CC2)cc1 | -4% | -3% | -3% | -11% | -3% | -12%
C=CCn1c(-c2cccc([N+](=O)[O-])c2)n[nH]c1=S | 5.6µM* | 13µM* | ? | 20% | -28% | -27%
CCC1c2ccc(C)n2CCN1C(=O)Nc1cc(Cl)ccc1OC (stereo not drawn) | ? | -1%[59 µM] | -8% | 4% | i | -8%
CNC(=O)c1cc(-c2ccc(OC)c(OC)c2)cc2c1OCCN2Cc1cccnc1 | nt | nt | nt | nt | -1%[176 µM] | nt
O=C(c1ccccc1)N1CCN(C(=O)c2ccccc2)CC1 | -2% | ? | 3% | 32% | 0% | -16%
O=C(Nc1nc2ccccc2s1)c1ccc(F)cc1 | -6% | -5%[59 µM] | 11% | 34% | -12% | ?
CNC(=O)/C(C#N)=C/c1c(N2CCN(c3ccc(OC)cc3)CC2)nc2c(C)cccn2c1=O | 50µM* | 1%[2.33 µM] | -1% | ? | 0% | 40µM*
O=C(CSc1nc(NS(=O)(=O)c2ccccc2)cc(=O)[nH]1)Nc1cccc(C(F)(F)F)c1 | 9% | ? | 10% | 13% | -13% | ?
O=c1ccc(S(=O)(=O)N2CCCC2)cn1Cc1ncc(-c2ccc(F)cc2)o1 | nt | nt | nt | nt | -20% | nt
COc1cccc(OCCNc2cc(N3CCCCC3)ccc2[N+](=O)[O-])c1 | ? | nt | -3% | -30% | 0% | ?
Cc1cc(O)c(C(=O)/C=C/c2ccccc2)cc1Cl | nt | nt | nt | nt | 5% | nt
C=C(C)COc1ccc2c(CC)cc(=O)oc2c1 | 20µM* | 145% | 56µM* | 36% | -5% | 71%
O=[N+]([O-])c1cc([N+](=O)[O-])c(Oc2cccc3c2CCCC3)cc1NN1CCCCC1 | -34% | nt | nt | 0% | 4% | nt
COc1ccc(CC(=O)OCC(=O)Nc2ccccc2OC(F)F)cc1 | nt | nt | nt | nt | 2% | nt
CCc1ccccc1N/N=C(/c1ccccc1)c1ccc(Br)cc1 | nt | nt | nt | nt | 7.9µM* | nt
CCN(CC)c1cc(C)c2ccccc2n1 | ? | 1.1µM* | 0% | 36% | ? | -1%
